# Screening data as filed in PubChem.
# PP1 counter: counter-screen for PP5 inhibitors: inhibitors of human PP1-alpha; P62136; purified PP1alpha, OMFP fluorescence; inhibition, % at 6.7 µM; actives 0.9% (n = 320,000);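 active = inhibition above the mean inhibition of all tested compounds plus 3 SD, computed separately for each screening campaign, cut at about 15% in these data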
# ANO1 block: inhibitors of mouse TMEM16A calcium-activated chloride channel. Q8BHY3. actives 1.2% (n = 310,000). normalized B-score (activity score, 25-100; higher = stronger inhibition) at 10 µM. HEK293 TMEM16A/YFP iodide influx fluorescence, ionomycin. AID 588511;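 active = ratio plate-corrected score three or more library SD toward inhibition, starting fluorescence score within five deviations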;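 also: score derived from kinetic fluorescence span divided by baseline fluorescence per well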
# PP5 primary: PP5 (human) phosphatase inhibition. inhibition, % at 6.7 µM. AID 1987. actives 0.18% (n = 320,000). purified PP5c, OMFP substrate fluorescence. P53041;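 active = inhibition above the campaign's mean inhibition across all tested compounds plus 3 SD, cut at about 9.5% in these data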;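 also: 0% = DMSO only and 100% = 100 µM cantharidin control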
# FID counter: displaces DNA intercalator in HCV helicase counter-screen; DNA fluorescent intercalator displacement, fluorescence; inhibition, % at 7.9 µM; actives 0.17% (n = 290,000); in the data active = inhibition above about 37%;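 also: 0% = vehicle and 100% = reference compound; higher means more ethidium bromide displaced from hairpin DNA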
# ANO1 activ: activators or potentiators of mouse TMEM16A chloride channel. B-score at 10 µM. actives 0.3% (n = 340,000). HEK293 TMEM16A/YFP-H148Q/I152L, iodide quench fluorescence; active compounds read low. AID 623877;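 active = fluorescence-ratio B-score plate-corrected deviation score at least 3 library SD below zero, with starting fluorescence score within 5 deviations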;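 also: channel opened by trigger with iodide after compound preincubation; score built on the fluorescence ratio of max minus min over baseline; more negative score means more quench and so TMEM16A activation or potentiation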
# PREPL inh: human PREPL enzyme inhibition | inhibition, % at 5.96 µM | actives 0.68% (n = 320,000) | recombinant PREPL, fluorescence polarization activity-based probe | Q4J6C6; in the data active = inhibition above about 43%;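 also: 0% = enzyme with DMSO and 100% = wells lacking enzyme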
# Target sequence (Q4J6C6 whole entry, looked up): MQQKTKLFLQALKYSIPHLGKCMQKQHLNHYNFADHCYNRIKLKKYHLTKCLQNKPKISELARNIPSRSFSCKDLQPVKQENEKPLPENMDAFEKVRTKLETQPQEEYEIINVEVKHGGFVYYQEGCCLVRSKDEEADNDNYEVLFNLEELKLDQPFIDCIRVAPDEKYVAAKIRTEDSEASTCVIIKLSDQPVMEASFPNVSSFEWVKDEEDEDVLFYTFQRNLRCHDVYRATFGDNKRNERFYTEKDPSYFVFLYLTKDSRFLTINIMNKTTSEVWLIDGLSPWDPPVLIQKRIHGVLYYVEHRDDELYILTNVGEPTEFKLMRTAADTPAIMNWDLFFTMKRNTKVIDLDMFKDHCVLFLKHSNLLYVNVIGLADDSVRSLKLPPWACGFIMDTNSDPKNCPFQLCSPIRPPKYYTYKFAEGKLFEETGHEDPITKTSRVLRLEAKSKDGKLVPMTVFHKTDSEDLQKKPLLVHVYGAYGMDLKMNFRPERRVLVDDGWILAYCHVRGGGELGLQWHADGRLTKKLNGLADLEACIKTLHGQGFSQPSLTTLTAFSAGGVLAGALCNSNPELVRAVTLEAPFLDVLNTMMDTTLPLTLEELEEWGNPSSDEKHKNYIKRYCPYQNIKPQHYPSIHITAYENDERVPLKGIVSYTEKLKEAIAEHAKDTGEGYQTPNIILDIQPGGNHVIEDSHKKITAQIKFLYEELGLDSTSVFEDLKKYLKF
# PP1 inh confirm: confirmation of human PP1 phosphatase inhibitors; shares compounds with PP1 counter; purified PP1alpha, OMFP substrate fluorescence; inhibition, % at 6.7 µM; actives 52% (n = 1,900);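 active = mean PP1 inhibition above a set limit taken from the earlier primary screen, cut at about 15% in these data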
# PP5 counter: PP5 phosphatase inhibition, counter-screen for PP1 inhibitors; shares compounds with PP1 counter; purified PP5c, OMFP fluorescence; inhibition, % at 6.7 µM; actives 4% (n = 1,900); AID 2360;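 active = mean PP5 inhibition over triplicate wells above about 9.5% taken from the earlier PP1 screen, limit read from the data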
# An asterisk follows results filed as active; i = inactive; x = not tested or not shown. Hits are enriched below; roughly 2.7% of the tested compounds scored in any of these assays.
SMILES,PP1 counter,ANO1 block,PP5 primary,FID counter,ANO1 activ,PREPL inh,PP1 inh confirm,PP5 counter
c1ccc(N2CCN(c3ccccc3)C2c2cccnc2)cc1,1,i,1,3,i,18,x,x
Cc1cc(NC(=O)C(C)SCC(=O)Nc2ccc(Br)cc2Br)no1 (stereo unspecified),-6,i,2,x,i,-2,x,x
C#CCOCCOCCOCCNc1nc(N2CCN(C(=O)CCCCCCCCCCNC(=O)Cn3cc(C[C@@H](C)O)nn3)CC2)nc(N2CCN(C(=O)CCCCCCCCCCNC(=O)[C@@H]([C@H](C)CC)n3cc(CCCCCN)nn3)CC2)n1,55*,25*,5,x,i,42,44*,4
Oc1c(I)cc(Cl)c2cccnc12,19*,i,2,-3,i,2,12,5
COc1cnc(-c2ccccn2)nc1Oc1cccc(C(F)(F)F)c1,46*,i,4,-28,i,25,46*,1
O=C(COc1ccc(F)cc1)Nc1nc(-c2ccccn2)cs1,27*,i,5,x,i,-3,35*,-3
Nc1cc(=O)[nH]c(SCC(=O)N2N=C(c3ccc4ccccc4c3)CC2c2ccccc2)n1 (stereo unspecified),21*,i,-3,-27,i,-64,3,0
CCOC(=O)c1sc2nc3c(SCC(=O)O)cc(C(=O)c4cc(F)ccc4O)cn3c(=O)c2c1C,61*,i,1,-10,i,-18,48*,-3
CCc1cccc(NC(=O)c2ccc(Cn3c(=O)[nH]c4ccsc4c3=O)cc2)c1,18*,i,2,-9,i,-35,13,0
CCC(=O)NC(c1ccc(C)cc1)c1cc([N+](=O)[O-])c2cccnc2c1O (stereo unspecified),39*,i,1,-1,i,14,12,12*
Cn1c(CC(=O)Nc2ccccc2F)nnc1SCC(=O)NC1=NCCS1,-4,i,0,-7,i,3,x,x
O=C(Nc1nnc(-c2ccccc2)o1)c1nc2ccccc2s1,25*,i,-1,x,i,6,28*,-8
O=C(C1CN(C(=O)c2cc3cc(Cl)ccc3o2)c2ccccc2O1)N1CCCCC1 (stereo unspecified),2,x,2,x,i,24,x,x
Cc1cccc(S(=O)(=O)N2CCCc3ccccc32)c1,4,i,3,-22,i,8,x,x
O=C(/C=C/c1ccccc1)NC(=S)NNC(=O)c1cnccn1,22*,i,0,-10,i,9,24*,-3
O=C(C1=C[C@H](c2ccc(C(F)(F)F)cc2)C[C@H](OCCCCO)O1)N1CCN(Cc2ccccc2)CC1,3,i,4,-31,i,21,x,x
O=C1CC2(CCN(C(=O)c3ccccc3[N+](=O)[O-])CC2)Oc2ccccc21,-7,i,-1,x,i,7,x,x
CC(=O)c1cccc(S(=O)(=O)N2CCCC(c3nc4c(nnn4Cc4cccc(Cl)c4)c(=O)[nH]3)C2)c1 (stereo unspecified),20*,i,3,-35,i,-4,15*,2
COc1ccc(C(=O)c2sc3nc(-c4ccccc4)ccc3c2N)cc1OC,20*,i,0,-4,i,18,13,-4
CCOc1ccccc1NC(=O)C1C2CCC(O2)C1C(=O)O (stereo unspecified),77*,i,77*,3,i,-2,16*,31*
Cc1ccc(CNC(=O)c2ccc3nc4[nH]c5ccccc5c4nc3c2)cc1,x,x,x,0,x,x,x,x
O=C(NCC1CCCCC1)c1cccc(-c2ccc(O)cc2)c1,18*,i,-2,-16,i,-3,-2,0
O=C(Nc1nc(-c2ccccn2)cs1)Nc1ccc(F)cc1F,38*,i,2,-18,i,10,42*,-1
COCCCNC(=O)CN(CCc1ccccc1)S(=O)(=O)c1ccccc1,1,i,2,-23,i,2,x,x
COc1cnc(N(C)C)nc1Sc1ccc(Cl)cc1,1,i,2,-11,i,9,x,x
SMILES,PP1 counter,ANO1 block,PP5 primary,FID counter,ANO1 activ,PREPL inh,PP1 inh confirm,PP5 counter
COc1ccc(S(=O)(=O)N2CCC3(CC2)OCCN3S(=O)(=O)c2ccc(C)cc2)cc1OC,-3,i,1,x,i,10,x,x
NS(=O)(=O)c1cnccc1Oc1cccc(Cl)c1,1,i,4,x,i,-4,x,x
Cc1cc2nccc(-c3ccc(Cl)c([N+](=O)[O-])c3)n2n1,-2,i,-2,-4,i,-3,x,x
N#Cc1cccc(NCC(=O)Nc2cccc(S(=O)(=O)N3CCCCC3)c2)c1,-1,x,3,x,i,4,x,x
COc1ccc2[nH]c3c(c2c1)CCN1C(=O)C(CC(=O)NCCCn2ccnc2)C[C@H](C(=O)N2CCOCC2)[C@@]31C (stereo partly specified),x,x,x,x,i,x,x,x
N=c1c2c(-c3ccccc3)c(-c3ccccc3)n(Cc3ccco3)c2ncn1Cc1ccccc1,28*,100*,1,10,i,22,1,-1
CCOC(=O)c1c(C)[nH]c(C(=O)OCC(=O)NCc2ccc(C)cc2)c1C,19*,x,1,x,i,-1,12,-5
C/C=C\C=C/C(=O)Nc1cccc(C2=NOC3(C2)C[C@@H](C(N)=O)N(C(=O)COc2ccc(Cl)cc2)C3)c1 (stereo partly specified),19*,i,3,x,i,-11,-2,-4
CC12CCC(=O)N1C(C(=O)OCC(=O)Nc1sccc1C#N)CS2 (stereo unspecified),1,i,-1,5,i,1,x,x
